Assay results published in PubChem BioAssay (Tox21).
Several values for one entry are separate records, joined by “and”; a condition that tells them apart may be missing. Equal entries are not always repeated. Results filed as inconclusive are left out. Activity calls are given as the source filed them. Unless noted, calls come from the whole dose curve; as a rule, active = well fitted curve in the direction sought with a large enough effect in the repeat runs; inconclusive = weak or mixed curves; inactive = no such curve, though single readings can be large; an effect the other way counts as inactive or inconclusive.

Key:
[1] = biological target: Thyrotropin receptor (Homo sapiens) (UniProt P16473); assay: qHTS assay to identify small molecule antagonists of the thyroid stimulating hormone receptor (TSHR) signaling pathway (AID 1259385; calls by dose curve; note: nearly all actives have a fitted effect of over 20% in size)
Sequence of Thyrotropin receptor (Homo sapiens) (P16473 whole entry, looked up): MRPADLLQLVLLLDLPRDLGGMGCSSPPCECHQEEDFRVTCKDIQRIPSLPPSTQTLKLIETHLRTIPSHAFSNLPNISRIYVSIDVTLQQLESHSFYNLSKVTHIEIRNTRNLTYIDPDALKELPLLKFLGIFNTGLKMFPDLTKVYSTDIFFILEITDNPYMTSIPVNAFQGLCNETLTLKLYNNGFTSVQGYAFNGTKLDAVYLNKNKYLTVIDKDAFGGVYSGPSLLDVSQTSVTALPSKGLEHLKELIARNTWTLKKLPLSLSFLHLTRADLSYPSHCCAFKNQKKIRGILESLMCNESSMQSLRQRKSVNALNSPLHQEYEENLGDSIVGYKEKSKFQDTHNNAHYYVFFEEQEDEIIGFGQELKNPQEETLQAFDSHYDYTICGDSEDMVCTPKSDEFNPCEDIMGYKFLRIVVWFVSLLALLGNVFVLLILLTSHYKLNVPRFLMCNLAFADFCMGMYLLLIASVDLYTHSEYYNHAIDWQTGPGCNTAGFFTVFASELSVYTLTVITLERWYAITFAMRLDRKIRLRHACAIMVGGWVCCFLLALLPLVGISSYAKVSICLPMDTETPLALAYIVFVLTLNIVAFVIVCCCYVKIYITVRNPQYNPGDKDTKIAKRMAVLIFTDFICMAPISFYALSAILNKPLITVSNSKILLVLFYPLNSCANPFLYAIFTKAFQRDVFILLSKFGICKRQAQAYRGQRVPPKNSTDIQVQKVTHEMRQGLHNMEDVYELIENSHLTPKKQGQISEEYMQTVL
Outline: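 Antagonist mode: compound-treated TSHR-expressing HEK293 cells were stimulated with 1.5 ng/mL TSH (final) in presence of Ro20-1724 for 30 min at RT. HTRF cAMP detection after 1 h; each compound tested at 15 concentrations, triplicate.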

[2] = qHTS assay to identify small molecule agonists of the estrogen receptor alpha (ER-alpha) signaling pathway in the presence of an antagonist - cell viability counter screen (AID 1259386);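 note: series mostly up to about 92 µM; cells exposed to compounds for 22 h at 37 °C before the viability read; nearly all actives have a fitted effect of over 30% in size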
Outline: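 The test measures whether compounds kill ER-alpha reporter cells (VM7Luc4E2) under antagonist co-treatment (ICI-182,780, 10.0nM). Fluorescence from CellTiter-Fluor is read after a 22hr exposure.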

[3] = biological target: Progesterone receptor (Homo sapiens) (UniProt P06401); assay: qHTS assay to identify small molecule agonists of the progesterone receptor (PR) signaling pathway (AID 1346784; calls by dose curve; note: nearly all actives have a fitted effect of over 30% in size)
Sequence of Progesterone receptor (Homo sapiens) (P06401 whole entry, looked up): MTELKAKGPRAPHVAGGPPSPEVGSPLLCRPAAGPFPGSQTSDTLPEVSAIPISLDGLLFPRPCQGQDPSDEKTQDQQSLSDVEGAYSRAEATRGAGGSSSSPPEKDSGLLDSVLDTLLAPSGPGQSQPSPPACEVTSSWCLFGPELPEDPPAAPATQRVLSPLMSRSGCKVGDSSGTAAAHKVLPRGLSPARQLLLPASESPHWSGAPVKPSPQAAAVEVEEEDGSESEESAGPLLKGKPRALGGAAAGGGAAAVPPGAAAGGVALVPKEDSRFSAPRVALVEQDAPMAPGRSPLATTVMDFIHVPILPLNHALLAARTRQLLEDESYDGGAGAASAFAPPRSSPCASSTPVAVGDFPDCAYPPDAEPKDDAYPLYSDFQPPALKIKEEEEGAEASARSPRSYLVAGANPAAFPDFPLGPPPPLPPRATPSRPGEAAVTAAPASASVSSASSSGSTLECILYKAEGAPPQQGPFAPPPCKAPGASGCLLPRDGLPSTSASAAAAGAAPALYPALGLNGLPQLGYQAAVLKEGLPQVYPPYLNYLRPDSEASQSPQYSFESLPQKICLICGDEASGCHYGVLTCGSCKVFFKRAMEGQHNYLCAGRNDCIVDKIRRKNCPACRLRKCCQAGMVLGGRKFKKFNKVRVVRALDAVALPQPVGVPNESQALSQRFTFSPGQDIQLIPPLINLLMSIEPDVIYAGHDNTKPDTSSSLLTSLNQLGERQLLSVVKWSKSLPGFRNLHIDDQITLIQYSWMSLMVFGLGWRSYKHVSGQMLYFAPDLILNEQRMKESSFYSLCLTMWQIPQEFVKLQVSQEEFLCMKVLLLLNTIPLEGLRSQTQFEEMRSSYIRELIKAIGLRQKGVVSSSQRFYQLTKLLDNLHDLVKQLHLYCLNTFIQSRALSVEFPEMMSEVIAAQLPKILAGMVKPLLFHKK
Outline: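 HEK 293T PR-UAS-bla reporter cells, 2% charcoal-stripped FBS; 6 hr settle at 37C/5% CO2, compound (DMSO) 16 hr, LiveBLAzer B/G FRET substrate 2 hr RT, fluorescence intensity read.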

[4] = biological target: Progesterone receptor (Homo sapiens) (UniProt P06401); assay: qHTS assay to identify small molecule antagonists of the progesterone receptor (PR) signaling pathway (AID 1346795; active = well fitted inhibition curve with a large enough effect in the signal ratio in the repeat runs, not every such curve was filed as active; the % refers to the signal ratio)
Outline: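 Beta-lactamase reporter, HEK293T PR-UAS-bla line; 2% charcoal-stripped FBS; 6 hr pre-incubation, 37C/5% CO2. Compound + R5020 1 nM final, 16 hr. LiveBLAzer B/G FRET substrate, 2 hr RT; fluorescence intensity read.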

[5] = qHTS assay to identify small molecule antagonists of the progesterone receptor (PR) signaling pathway - cell viability counter screen (AID 1346798); note: series mostly up to about 92 µM; nearly all actives have a fitted effect of over 50% in size
Outline: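 Luminescence readout (CellTiter-Glo, 30 min, RT) of viability in PR-UAS-bla HEK293T cells exposed to compound and R5020 agonist for 16 hr at 37C, 5% CO2; run in the same wells as the beta-lactamase reporter read.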

[6] = qHTS assay to identify small molecule antagonists of the TGF-beta/Smad signaling pathway - cell viability counter screen (AID 1346824); note: nearly all actives have a fitted effect of over 50% in size
Outline: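 Cytotoxicity counter-screen run in the same wells as the beta-lactamase Smad reporter read: CellTiter-Glo luminescence after 30 min at room temperature. HEK 293T SBE-bla cells had 5 hr compound exposure at 37 C with TGF-beta1 (0.25 ng/mL stock).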

[7] = qHTS assay to identify small molecule agonists of the TGF-beta/Smad signaling pathway - cell viability counter screen (AID 1346829); note: top concentration of the series differs between compounds; nearly all actives have a fitted effect of over 45% in size
Outline: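 Compound-treated SBE-bla HEK 293T cells (5 hr, 37 C) were assessed for viability with CellTiter-Glo in parallel with the reporter read.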

[8] = qHTS assay to identify small molecule agonists of the TGF-beta/Smad signaling pathway (AID 1346859; active = well fitted activation curve with a large enough effect in the signal ratio in the repeat runs, not every such curve was filed as active; the % refers to the signal ratio; note: series mostly up to about 77 µM)
Outline: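 Read-out: fluorescence at 460 and 530 nm (405 nm excitation) after a 2 hr room-temperature incubation with beta-lactamase FRET substrate. SBE-bla HEK 293T cells had been treated with test compounds for 5 hr at 37 C.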

[9] = biological target: Thyrotropin-releasing hormone receptor (Homo sapiens) (UniProt P34981); assay: qHTS assay to identify small molecule antagonists of the thyrotropin-releasing hormone receptor (TRHR) signaling pathway (AID 1346877; active = well fitted inhibition curve with a large enough effect in the repeat runs, not every such curve was filed as active; note: series mostly up to about 51 µM)
Sequence of Thyrotropin-releasing hormone receptor (Homo sapiens) (P34981 whole entry, looked up): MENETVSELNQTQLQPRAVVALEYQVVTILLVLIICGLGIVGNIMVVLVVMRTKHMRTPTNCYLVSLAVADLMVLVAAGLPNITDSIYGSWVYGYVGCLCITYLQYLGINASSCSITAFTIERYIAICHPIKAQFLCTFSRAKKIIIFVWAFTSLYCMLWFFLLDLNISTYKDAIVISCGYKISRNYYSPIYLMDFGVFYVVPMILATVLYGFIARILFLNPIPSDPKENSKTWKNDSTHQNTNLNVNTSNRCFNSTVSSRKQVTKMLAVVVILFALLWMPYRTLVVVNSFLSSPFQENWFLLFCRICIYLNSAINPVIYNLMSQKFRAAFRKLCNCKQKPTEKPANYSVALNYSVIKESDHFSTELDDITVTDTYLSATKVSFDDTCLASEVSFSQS
Outline: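 Overnight-plated (18 h, 37 °C) HEK293 cells expressing TRHR were dye-loaded 2 h, treated with compound, then stimulated with TRH at 1 nM final. Fluorescence intensity was captured every second for 3 min.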

[10] = biological target: Thyrotropin-releasing hormone receptor (Homo sapiens) (UniProt P34981); assay: qHTS assay to identify small molecule agonists of the thyrotropin-releasing hormone receptor (TRHR) signaling pathway (AID 1346891; calls by dose curve;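 note: HEK293 cells expressing TRHR with calcium dye readout; series mostly up to about 58 µM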)
Outline: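 HEK293/TRHR cells, 1500 per well, 18 h 37 °C; Ca dye 2 h 37 °C; pin-tool compound addition (agonist mode); kinetic fluorescence 3 min, 1 s reads; 15 concentrations, triplicate.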

[11] = Human pregnane X receptor (PXR) small molecule agonists, qHTS cell viability counter screen (AID 1346977); note: nearly all actives have a fitted effect of over 50% in size
Outline: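 Fluorescence read-out (CellTiter-Fluor) of viability in PXR-Luc HepG2 cells, multiplexed with the luciferase agonist read. Compounds in DMSO added after 5hr plating; 24hr total exposure at 37C, 5% CO2.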

[12] = Caspase-3/7 induction in HepG2 cells by small molecules, qHTS assay (AID 1346978); note: nearly all actives have a fitted effect of over 15% in size
Outline: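 Caspase-3/7 induction was measured by Caspase-Glo 3/7 luminescence (30 min, room temperature) after a 17 hr compound exposure of wild-type HepG2 cells seeded at 2,000 per well and pre-incubated 5 hr.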

[13] = Caspase-3/7 induction in CHO-K1 cells by small molecules, qHTS assay (AID 1346980); note: nearly all actives have a fitted effect of over 15% in size
Outline: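 Luminescent Caspase-Glo 3/7 read (30min, room temperature) quantified apoptosis induction. Cells were wild-type CHO-K1, treated with compound for 17hr at 37 C and 5% CO2.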

[14] = Caspase-3/7 induction in HepG2 cells by small molecules, qHTS cell viability counter screen (AID 1346981); note: series mostly up to about 92 µM; nearly all actives have a fitted effect of over 30% in size
Outline: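 Treatment of HepG2 cells with DMSO-delivered compounds ran 16 hr at 37 C following a 5-hr pre-incubation of 2,000 cells/well. CellTiter-Fluor fluorescence, read after 1 hr, served as the viability measure in a qHTS format.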

[15] = biological target: Nuclear receptor subfamily 1 group I member 2 (Homo sapiens) (UniProt O75469); assay: Human pregnane X receptor (PXR) small molecule agonists, qHTS assay (AID 1346982); note: nearly all actives have a fitted effect of over 35% in size
Sequence of Nuclear receptor subfamily 1 group I member 2 (Homo sapiens) (O75469 whole entry, looked up): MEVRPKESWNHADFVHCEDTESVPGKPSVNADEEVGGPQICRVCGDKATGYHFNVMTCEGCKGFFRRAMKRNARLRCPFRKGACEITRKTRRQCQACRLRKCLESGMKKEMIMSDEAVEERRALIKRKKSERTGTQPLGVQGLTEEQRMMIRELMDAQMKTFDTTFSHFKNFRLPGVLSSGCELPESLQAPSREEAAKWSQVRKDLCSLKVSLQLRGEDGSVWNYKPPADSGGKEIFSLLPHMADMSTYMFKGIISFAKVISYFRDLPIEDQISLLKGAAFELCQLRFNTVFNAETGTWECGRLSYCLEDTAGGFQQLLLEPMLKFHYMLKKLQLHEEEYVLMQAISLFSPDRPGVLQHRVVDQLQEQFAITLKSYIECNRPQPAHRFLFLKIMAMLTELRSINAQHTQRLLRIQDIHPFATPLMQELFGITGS
Outline: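 Stable HepG2 line reporting PXR-mediated CYP3A4 expression via luciferase. Treatment: 24 hr with compounds in DMSO at 37 C. Detection: ONE-Glo luminescence.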

[16] = Caspase-3/7 induction in CHO-K1 cells by small molecules, qHTS cell viability counter screen (AID 1346979); note: nearly all actives have a fitted effect of over 35% in size
Outline: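 CHO-K1 wt, 1,500 cells/well; 5hr pre-incubation 37C/5% CO2; compound pin transfer (DMSO); 16hr exposure; CellTiter-Fluor added, 1hr, fluorescence read.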

[17] = biological target: Nuclear receptor subfamily 1 group I member 2 (Rattus norvegicus) (UniProt Q9R1A7); assay: Rat pregnane X receptor (rPXR) activation by small molecules, qHTS assay (AID 1346983); conditions: rPXR luciferase reporter cells, One-Glo luminescence, 24 h; max activation: stronger effect = higher value; note: nearly all actives have a fitted effect of over 20% in size
Sequence of Nuclear receptor subfamily 1 group I member 2 (Rattus norvegicus) (Q9R1A7 whole entry, looked up): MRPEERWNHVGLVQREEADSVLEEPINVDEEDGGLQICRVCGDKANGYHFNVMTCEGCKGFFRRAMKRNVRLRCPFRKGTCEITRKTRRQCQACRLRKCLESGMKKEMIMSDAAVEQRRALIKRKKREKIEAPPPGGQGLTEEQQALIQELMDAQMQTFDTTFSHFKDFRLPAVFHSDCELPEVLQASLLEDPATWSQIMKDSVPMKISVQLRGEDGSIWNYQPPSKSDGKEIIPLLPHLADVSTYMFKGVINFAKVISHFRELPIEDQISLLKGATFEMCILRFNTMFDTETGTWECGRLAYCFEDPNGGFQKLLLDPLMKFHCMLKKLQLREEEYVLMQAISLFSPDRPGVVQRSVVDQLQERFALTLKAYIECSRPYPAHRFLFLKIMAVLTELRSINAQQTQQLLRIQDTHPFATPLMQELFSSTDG
Outline: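 Luminescent readout (One-Glo luciferase, 30 min room temperature) followed 24 hr compound treatment at 37 C of rPXR cells plated 2,000 per well and preincubated 5hr; qHTS format with compounds delivered in DMSO.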

[18] = biological target: Nuclear receptor subfamily 1 group I member 2 (Homo sapiens) (UniProt O75469); assay: CYP3A4 induction through human pregnane X receptor (PXR) by small molecules, qHTS assay (AID 1346984); note: nearly all actives have a fitted effect of over 40% in size
Outline: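 After 24 h at 37C with compound, DPX-2 cells (HepG2, co-transfected PXR response element and CYP3A4 promoter-luciferase) got 3uM final P450-Glo Luciferin-IPA for 3 h; One-Glo luminescence followed.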

[19] = biological target: Nuclear receptor subfamily 1 group I member 2 (Homo sapiens) (UniProt O75469); assay: Human pregnane X receptor (PXR) activation by small molecules, qHTS assay (AID 1346985); note: nearly all actives have a fitted effect of over 40% in size
Outline: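 DPX-2 cells (HepG2 co-transfected with a PXR response element and a CYP3A4-promoter luciferase construct) were seeded at 2,000 per well, rested 5 hr at 37C, then exposed to DMSO-dissolved compounds for 24 hr. Activation was read as luciferase luminescence.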

[20] = qHTS assay to identify small molecule agonists of the progesterone receptor (PR) signaling pathway - cell viability counter screen (AID 1346799; calls by dose curve; note: nearly all actives have a fitted effect of over 45% in size)
Outline: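 HEK293T PR-UAS-bla, 3,000 cells/well, 2% charcoal-stripped FBS; 6 h settle, compound 16 h at 37C/5% CO2; LiveBLAzer 2 h RT, then CellTiter-Glo 30 min RT, luminescence read.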
% is set by controls: 0 for no effect and ±100 for the full control effect.

COC(C)(C)OC
inactive: Potency [1] | Potency [2] | Potency [3] | Potency [4] | Potency [5] | outcome [6] | Potency [7] | Potency [8] | outcome [9] | outcome [10] | Potency [11] | Potency [12] | outcome [13] | Potency [14] | Potency [15]

CC[C@H]1OC(=O)[C@H](C)[C@@H](O[C@H]2C[C@@](C)(OC)[C@@H](O)[C@H](C)O2)[C@H](C)[C@@H](O[C@@H]2O[C@H](C)C[C@H](N(C)C)[C@H]2O)[C@](C)(O)C[C@@H](C)C(=O)[C@H](C)[C@@H](O)[C@]1(C)O
inactive: Potency [1] | Potency [2] | Potency [3] | Potency [4] | Potency [5] | Potency [7] | Potency [8] | Potency [11] | Potency [12] | Potency [16] | outcome [13] | Potency [14] | Potency [15] | max activation [17] -0.703% and -0.253% | Potency [18] | Potency [19]

CC(C)N(C)C
inactive: Potency [1] | Potency [2] | Potency [3] | Potency [4] | Potency [5] | Potency [7] | Potency [8] | outcome [9] | outcome [10] | Potency [11] | Potency [12] | Potency [16] | outcome [13] | Potency [14] | Potency [15]

CCOC(=O)N1CCC(Nc2ccc(Cl)cc2N)CC1
inactive: Potency [1] | Potency [2] | Potency [3] | Potency [5] | Potency [20] | outcome [6] | Potency [8] | outcome [9] | outcome [10] | Potency [11] | Potency [12] | Potency [16] | outcome [13] | Potency [14] | Potency [15]

CCOC(=O)Oc1ccc(CCNC(=O)[C@H](CCSC)NC(C)=O)cc1OC(=O)OCC
inactive: Potency [1] | Potency [2] | Potency [3] | Potency [4] | Potency [5] | outcome [6] | Potency [7] | Potency [8] | Potency [11] | Potency [12] | Potency [16] | outcome [13] | Potency [14] | Potency [15]

COc1cc(NS(=O)(=O)c2ccc(N)cc2)nc(C)n1
inactive: Potency [1] | Potency [2] | Potency [3] | Potency [4] | Potency [5] | outcome [6] | Potency [7] | Potency [8] | outcome [9] | outcome [10] | Potency [11] | Potency [12] | outcome [13] | Potency [14] | Potency [15]

Cc1ccc(S(=O)(=O)NC(=O)NC2CCCCC2)cc1
inactive: Potency [1] | Potency [2] | Potency [3] | Potency [4] | Potency [20] | Potency [7] | Potency [8] | outcome [9] | outcome [10] | Potency [11] | Potency [12] | Potency [16] | outcome [13] | Potency [15] | max activation [17] -5.99% | Potency [18] | Potency [19]

CC(=O)NNC(C)=O
inactive: Potency [1] | Potency [2] | Potency [3] | Potency [4] | Potency [20] | Potency [7] | Potency [8] | outcome [9] | outcome [10] | Potency [11] | Potency [12] | outcome [13] | Potency [14] | Potency [15]
